Structures are written as SMILES. The whole screen tested about 420,000 compounds, of which about 50,000 (12%) were called active. A call without a number means that no potency is given here. Inconclusive results (about 26%) are left out. The sample holds actives, similar compounds and a random draw of the others, so the mix is not that of the screen. Calls follow the shape of the dose curve; as a rule, active = well fitted inhibition curve with a large enough effect; inconclusive = small, poorly fitted or top-dose-only effect; inactive = flat fitted curve, though single readings scatter.

Consider 28 molecules from PubChem BioAssay AID686979 (National Center for Advancing Translational Sciences (NCATS), 2013).
Potency is read from the fitted curve at half-maximal effect.

This assay is described as follows: qHTS for Inhibitors of human tyrosyl-DNA phosphodiesterase 1 (TDP1): qHTS in cells in presence of CPT. Also: nearly all actives have a fitted effect of over 55% in size. The following applies: chicken DT40 Tdp1-/-;hTDP1 cells + 20 nM CPT, ATP luminescence, 48 h; series mostly up to 46.2 µM. An outline of the steps: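 Chicken DT40 Tdp1-/- cells stably complemented with human TDP1 were seeded at 400 cells/well in medium containing 20 nM camptothecin, exposed to pin-transferred compounds, and grown at 37 °C for at least 48 hr. Viability was read as ATP luminescence.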
With `CCOc1ccc(CCNC(=O)CN(c2ccc(C)cc2)S(=O)(=O)N(C)C)cc1OCC`, the Potency result was “inactive”.
As to `Cc1ccc(-n2ncc3c(=O)n(-c4ccc(C)c(C)c4)c(-c4ccco4)nc32)cc1`, the Potency was 18.4 µM (active).
`CC1(c2ccc(Cl)cc2)NC(=O)N(CC(=O)c2ccc3c(c2)OCO3)C1=O` (stereo not drawn): the Potency result was “inactive”.
In the case of `C[C@H](NC(=O)c1ccccc1)C(=O)OCC(=O)c1c[nH]c2ccccc12`, the Potency entry is “inactive”.
As for `SCc1nc2ccc(Cl)cc2[nH]1`, the Potency is 5.62 µM (active).
On to `CC1(C)CC(N2CCN(C(c3ccccc3)c3ccccc3)CC2)=CC(=[N+]2CCCCC2)C1`, for which the Potency was 0.164 µM (active).
Consider `C/C(=N\NC(=O)Cc1ccc(Br)cc1)c1cccnc1`, for which the Potency result is “inactive”.
To `CC(C)NC(=O)N1CC[C@@]2(CCCN(C(=O)c3ccco3)C2)C1` belongs “inactive”; to `COc1cccc(-n2c(=S)sc3c(=O)n(-c4ccccc4C)c(SCC(=O)O)nc32)c1`, “inactive”.
For the molecule `CCOC(=O)N1CCN(C(=O)c2ccc(S(=O)(=O)c3ccc(C)cc3)c(NC(C)=O)c2)CC1`, the Potency result is “inactive”.
With `Cc1c(C#N)c(NC(=O)c2ccccc2)n(Cc2ccccc2)c1C`, the Potency result is “inactive”.
For `NNC(=O)C1CCCn2c1nc1sc3c(c1c2=O)CCCC3` (stereo not drawn), the Potency entry is “inactive”.
Take `COc1ccc(S(=O)(=O)N2CCN(CC(=O)N3CCOCC3)CC2)cc1OC`: the Potency entry was “inactive”.
On to `CCOc1ccc(-c2noc(CCC(=O)NC3CCCC3)n2)cc1OC`, for which the Potency result was “inactive”.
With `Nc1ccccc1SC(C[N+](=O)[O-])c1ccccc1` (stereo not drawn), the Potency is 4.11 µM (active).
Consider `O=S1(=O)CC(N2CCN(c3ccccn3)CC2)CN1Cc1ccc(F)cc1` (stereo not drawn), for which the Potency result is “inactive”.
Take `Cc1ccc(C(=O)NCCNS(=O)(=O)c2ccccc2)cc1`: the Potency entry was “inactive”.
As to `CCOC(=O)Cc1ncccc1C(=O)Nc1ccc(OC)cc1`, the Potency result is “inactive”.
Regarding `Cc1cc(/C=N/Nc2ccc([N+](=O)[O-])cn2)c(C)n1-c1cccc(C(=O)O)c1`, the Potency entry was “inactive”.
For `Cc1ccnc2nc(C(=O)Nc3nnc(-c4ccccc4)o3)nn12` the value was “inactive”.
Regarding `COc1cc(/C=C/C(=O)OCC(=O)NC2CC2)cc(OC)c1OC`, the Potency result is “inactive”.
Consider `CC(=O)N(CC(O)CO)c1c(I)c(C(=O)NCC(O)CO)c(I)c(C(=O)NCC(O)CO)c1I` (stereo not drawn), for which the Potency result is “inactive”.
For `Cc1c(Cl)cccc1NC(=O)CCC(=O)N/N=C/c1ccco1` the value was “inactive”; for `COc1ccc(NC(=O)N2CC3(CCN(C(C)=O)CC3)C2)cc1`, “inactive”; for `O=C(c1ccc(=O)oc1)N1CCC(C(O)(c2ccccc2)c2ccccc2)CC1`, “inactive”.
As to `Cc1cc2c(cc1C)[n+](C)cn2CC(O)COCC1CC=CCC1` (stereo not drawn), the Potency was 8.2 µM (active).
To `CCC(=O)c1ccc(OCC(=O)OCC(=O)N2CCc3ccccc3C2)cc1` belongs “inactive”; to `CCOC(=O)c1cc(NC(=O)c2cccnc2)ccn1`, “inactive”.
